# Compound activity (PubChem)
# ELG1 DNA repair: ELG1-dependent DNA repair inhibition; Potency, µM (titrated, usually from 46.1 µM), most hits filed as inhibitors; HEK293T ELG1-luciferase reporter, luminescence, 16 h; DNA damage induced by 5-fluorouridine; 330,000 compounds, 2.3% hits; also: nearly all actives have a fitted effect of over 55% in size
#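 Reporter activity after DNA damage by 5-fluorouridine is monitored. Compound-treated cells incubate 16 hr at 37 °C, then ONE-Glo is added for 30 min before luminescence reading.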
# Rab9 promoter act: activates the Rab9 promoter; Huh7 Rab9 promoter-luciferase reporter, luminescence, 24 h; Potency, µM (titrated, usually from 9.22 µM), usual class: activators; 320,000 compounds, 2.8% hits; AID 485297; also: nearly all actives have a fitted effect of over 60% in size
#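 Using Huh7 cells stably transfected with Rab9 promoter–luciferase, compounds were incubated 24 h at 37 °C, 5% CO2; luciferase luminescence was read 10 min after reagent addition.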
# FLuc counter: counter-screen for miR-21 project: firefly luciferase inhibitors or activators | purified FLuc, Km substrates, luminescence inhibition | Potency, µM (top dose mostly 57.5 µM), usual class: inhibitors | 360,000 compounds, 6.9% hits | AID 588342; also: nearly all actives have a fitted effect of over 55% in size
# Target sequence (P08659 whole entry, looked up): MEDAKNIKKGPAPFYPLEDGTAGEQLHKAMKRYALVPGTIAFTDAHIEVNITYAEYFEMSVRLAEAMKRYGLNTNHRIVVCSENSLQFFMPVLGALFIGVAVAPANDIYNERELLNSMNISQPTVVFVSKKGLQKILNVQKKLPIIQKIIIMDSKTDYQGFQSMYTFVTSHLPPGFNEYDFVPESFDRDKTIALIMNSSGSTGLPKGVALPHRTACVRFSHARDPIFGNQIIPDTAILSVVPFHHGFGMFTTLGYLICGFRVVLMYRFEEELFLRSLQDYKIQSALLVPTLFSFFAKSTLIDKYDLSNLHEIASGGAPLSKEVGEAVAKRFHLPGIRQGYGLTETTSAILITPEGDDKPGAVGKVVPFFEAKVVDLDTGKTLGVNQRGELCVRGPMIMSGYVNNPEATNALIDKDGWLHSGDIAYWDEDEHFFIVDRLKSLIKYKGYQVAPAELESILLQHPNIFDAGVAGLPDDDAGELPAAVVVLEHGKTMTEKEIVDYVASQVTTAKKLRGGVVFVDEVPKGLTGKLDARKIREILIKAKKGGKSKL
#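 Purified P. pyralis luciferase, 10 nM final, with Km-level 10 uM D-luciferin and 10 uM ATP in 50 mM Tris acetate pH 7.5, 10 mM Mg acetate, 0.01% Tween-20, 0.05% BSA; 6-point qHTS titration about 60 µM downward; luminescence read.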
# ELG1 genotoxic: inducers of genotoxicity in HEK293T ELG1-luciferase cells; HEK293T ELG1-luciferase reporter, luminescence, 16 h; Potency, µM (series often up to 46 µM), actives largely listed as activators; 330,000 compounds, 1.3% hits; AID 504466; also: nearly all actives have a fitted effect of over 60% in size
#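 Quantitative HTS format in 1536-well plates. HEK293T ELG1-luciferase reporter cells receive test compound and are incubated 16 hr at 37 °C, 5% CO2; ONE-Glo added, 30 min room temperature, then luminescence read.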
# SMN2 splice enh: enhancers of SMN2 splice variant expression; HEK293 SMN2-luciferase splicing reporter, luminescence, 30-36 h; Potency, µM (titrated, usually from 46.1 µM), hits mostly activators; 210,000 compounds, 2.8% hits; AID 1458; also: nearly all actives have a fitted effect of over 55% in size
#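 qHTS luciferase splicing reporter: luminescence rises when SMN2 exon 7 is included in transfected HEK293 cells. Compound exposure lasted 30-36 h at 37C, with 4.5 mM final sodium butyrate as control, followed by a ONE-Glo read.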
# NPC1 promoter act: activates the NPC1 promoter; Huh7 NPC1 promoter luciferase reporter, 24 h; Potency, µM (highest dose often 9.22 µM), usual class: activators; 320,000 compounds, 2.4% hits; AID 485313; also: nearly all actives have a fitted effect of over 60% in size
#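 Readout is luciferase luminescence, reflecting NPC1 promoter activation in stably transfected Huh7 cells after 24 h compound exposure at 37 °C in reduced-serum medium with 10% FBS.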
# A number is an active result; – = inactive; ? = inconclusive; · = not tested or not shown; [ ] = dose if it differs, or a comment. Rows were chosen to be rich in hits. Some 9.2% of all compounds tested hit in one or more screens of this group. Calls follow the shape of the dose curve; as a rule, active = well fitted curve in the direction sought with a large enough effect; inconclusive = small, poorly fitted or top-dose-only effect, or another doubt; inactive = no such curve, though single readings can be large; an effect the other way counts as inactive or inconclusive.
SMILES,ELG1 DNA repair,Rab9 promoter act,FLuc counter,ELG1 genotoxic,SMN2 splice enh,NPC1 promoter act
O=c1c(-c2ccc(O)cc2)coc2cc(OC3OC(CO)C(O)C(O)C3O)ccc12 (stereo unspecified),?,?,?,16µM,?,3.2µM
COc1ccc2c(c1)CC/C2=N\OC(=O)c1ccccc1C,?,?,1.5µM,?,–,?
COc1cccc(N/C(=N/C(=S)Nc2ccc(C)cc2C)Nc2nc(C)cc(C)n2)c1,26µM,–,–,–,·,–
O=C(Nc1cccc(-c2nc3cccnc3s2)c1)c1ccco1,?,–,10.7µM,–,–,–
COc1cccc(N2C(=O)CC(NNc3nc4ccccc4s3)C2=O)c1 (stereo unspecified),?,–,–,–,·,–
Nc1ccnc(Oc2ccc(F)cc2)c1,?,–,–,–,–,–
CC(C)CN(CCCNC(=O)CN1N=C(c2ccccc2)CCC1=O)CC(C)C,·,·,–,·,·,·
O=C(N/N=C/c1cccs1)c1cccc2cc[nH]c12,–,?,24µM,–,–,?
N/C(=N\OC(=O)c1cccc(Cl)c1)c1ccccn1,?,3.2µM,0.6µM,?,14µM,3.2µM
Cc1nnc(SCC(C)C)[nH]c1=O,–,–,–,–,–,–
Cc1cc(C)c(C(=O)COC(=O)CCn2c(C)csc2=O)cc1C,?,?,4.8µM,–,·,–
CC(=O)Nc1ccc(NC(=O)C2CCCN2S(=O)(=O)c2ccc3c(c2)CCCC(=O)N3)cc1 (stereo unspecified),·,·,–,·,·,·
CCN1CCN(c2ncnc3c2cnn3-c2ccccc2)CC1,?,–,24µM,?,–,?
CCCCn1c(N)c(N(Cc2ccccc2OC)C(=O)COc2ccc(C)cc2)c(=O)[nH]c1=O,–,–,–,–,·,–
Cc1cc(NCc2ccccn2)nc2ccccc12,?,–,?,–,–,–
CCOc1ccc(N=C(C)c2ccccc2O)cc1,–,–,21µM,–,–,–
CCOc1ccc(CCNC(=O)c2c(C)nn(-c3ccccc3)c2Cl)cc1OCC,–,–,–,–,·,–
O=C(CC(Nc1ccc(Cl)cc1)C(=O)O)c1ccccc1 (stereo unspecified),?,2.24µM,1.69µM,16.4µM,17.8µM,2.82µM
COc1cccc(NC(=O)CN2CCCN(S(=O)(=O)c3ccc(Br)cc3)CC2)c1,·,·,–,·,–,·
CCOc1cc(NC(=S)NCC2CCCO2)c(OCC)cc1NC(=O)c1ccc(C)cc1 (stereo unspecified),–,–,–,–,–,–
CCc1nnc(NC(=O)Cc2ccc(S(=O)(=O)N3CCCCC3)cc2)s1,–,–,–,–,·,–
CCCCNC(=O)COC(=O)c1c2c(nc3ccccc13)/C(=C/c1cccs1)CC2,?,–,7.6µM,–,11µM,–
Cc1cc(CNC(=S)Nc2cccc(Cl)c2Cl)nn1C,–,–,–,–,·,–
COc1ccc(N2CCN(c3cnc4ccccc4n3)CC2)cc1,?,?,13.5µM,?,?,?
COc1cc(OC)c2c(=O)cc(-c3ccccc3)oc2c1,?,?,5.36µM,23.1µM,·,?
SMILES,ELG1 DNA repair,Rab9 promoter act,FLuc counter,ELG1 genotoxic,SMN2 splice enh,NPC1 promoter act
COc1ccccc1OCCn1c(NC(=O)c2ccccc2Cl)nc2ccccc21,·,·,–,·,–,·
COc1ccc(CCNc2cc(C)nc3c(-c4ccccc4)c(C)nn23)cc1OC,21µM,–,–,–,–,–
COc1cc(OC)cc(-c2nc(-c3cccc(C)c3)no2)c1,·,·,?,·,–,·
COc1ccc(C(=O)Nn2cnc3ccccc3c2=O)c(OC)c1,?,2.5µM,?,?,14µM,2.2µM
O=C(Nc1ccn(Cc2ccc(Cl)cc2)n1)c1ccc2c(c1)OCO2,·,·,21µM,·,–,·
O=C(Nc1ccc(Br)cc1)Nc1ccccc1Cl,?,?,2.7µM,?,·,2.2µM
